{
  "source": "the OligoGym collection",
  "data": [
    {"biological_target": "C12orf42", "experiment": "pooled miR-30 sensor sort-seq; sequence = guide strand", "conditions": "shRNA", "values": [
      {"sequence": "TTCATAACAAGGGATGTGCTTT", "sensor-assay potency score (higher = more potent)": -0.454},
      {"sequence": "TCGAGCTCTGTGTTACTCGGGC", "sensor-assay potency score (higher = more potent)": -0.424},
      {"sequence": "TCTGCTTTGGATGTCGTCGGGG", "sensor-assay potency score (higher = more potent)": -0.507},
      {"sequence": "TTAGGTCTTGTGTGTCTACTGA", "sensor-assay potency score (higher = more potent)": 0.176},
      {"sequence": "TAGGTCTTGTGTGTCTACTGAT", "sensor-assay potency score (higher = more potent)": -0.227},
      {"sequence": "TCTTGTGTGTCTACTGATGTGT", "sensor-assay potency score (higher = more potent)": 0.434},
      {"sequence": "TTCATGTGATTAATGAATCTGG", "sensor-assay potency score (higher = more potent)": 0.286},
      {"sequence": "TTTATTAACCTCTTGGAGGGGA", "sensor-assay potency score (higher = more potent)": 0.548},
      {"sequence": "TGATTAATGAATCTGGAGCAGG", "sensor-assay potency score (higher = more potent)": -0.678},
      {"sequence": "TGTGCTTACAGAACACCTGGGG", "sensor-assay potency score (higher = more potent)": 0.85}
    ]},
    {"biological_target": "C13orf33", "experiment": "pooled miR-30 sensor sort-seq; sequence = guide strand", "conditions": "shRNA", "values": [
      {"sequence": "TTTATAATCACAGTAGTTGGTC", "sensor-assay potency score (higher = more potent)": 0.0911},
      {"sequence": "TCTATCTGTCTTCTTATCTTGG", "sensor-assay potency score (higher = more potent)": -0.385},
      {"sequence": "TACCTCTTGATGTAGCTGCTGA", "sensor-assay potency score (higher = more potent)": 0.0733},
      {"sequence": "TTGATGTAGCTGCTGAGGCGGT", "sensor-assay potency score (higher = more potent)": -0.889},
      {"sequence": "TTGCTCAATATAGTTTCCCTGT", "sensor-assay potency score (higher = more potent)": -0.333}
    ]}
  ]
}
